In the library only some 2.8% were active in any assay of this set; here they are far more common.
POLI inh = qHTS for Inhibitors of Polymerase Iota | Potency, µM (doses to about 115 µM), inactives show at the top dose activity, negative = inhibition, most hits filed as inhibitors | Pol iota fluorescent replication assay, 10 min | DNA polymerase iota (Homo sapiens), Q9UNA4 | 390,000 tested, 1% active | AID 588590, 2011; note: potency is the fitted concentration of half-maximal effect
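Fluorescent replication assay read twice, at 0 min and 10 min after adding 50 nM (final) substrate. Enzyme (10 nM) and compounds were first incubated 15 min at room temperature; enzyme-free buffer wells were negative controls.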
Pol eta inh = qHTS for Inhibitors of Polymerase Eta | recombinant Pol eta, fluorescent DNA replication assay | AID 588591, 2011 | DNA polymerase eta (Homo sapiens), Q9Y253 | 390,000 tested, 1.2% active | Potency, µM (top dose mostly 114 µM), for inactives: at the highest dose activity change, negative = inhibition, hits mostly inhibitors; note: potency is the fitted concentration of half-maximal effect; % is set by controls: 0 for no effect and ±100 for the full control effect
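Fluorescent replication assay: 50 nM final substrate added after a 15 min room-temperature compound preincubation with 10 nM enzyme. Signal taken at 0 min and again at 10 min.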
POLB inh = qHTS Assay for Inhibitors of DNA Polymerase Beta; Potency, µM (doses to about 114 µM), for inactives: at the highest dose activity change, negative = inhibition, most hits filed as inhibitors; 340,000 tested, 1.3% active; P06746; Pol beta primer extension/strand displacement, fluorescence kinetic; note: potency is the fitted concentration of half-maximal effect; % is set by controls: 0 for no effect and ±100 for the full control effect
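Preincubation: enzyme (10 nM) with compound, 15 min, RT. Reaction: substrate added to 50 nM final. Reads: 0 and 10 min. Analysis: normalized, Hill fit.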
WRN helicase inh = qHTS for Inhibitors of WRN Helicase; Bifunctional 3'-5' exonuclease/ATP-dependent helicase WRN (Homo sapiens), Q14191; WRN helicase unwinding, fluorescent forked duplex, kinetic; Potency, µM (highest dose often 114 µM), for inactives: at the top dose activity change, negative = inhibition, hits mostly inhibitors; AID 651768, 2012; 360,000 tested, 0.46% active; note: potency is the fitted concentration of half-maximal effect; % is set by controls: 0 for no effect and ±100 for the full control effect; nearly all actives have a fitted effect of over 55% in size
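Enzyme (20 nM final) and test compound sit together 15 min at room temperature before substrate addition. Substrate is a single-forked duplex oligonucleotide (100 nM) labelled with fluorophore and quencher, with 2 mM ATP; helicase unwinding raises red fluorescence, read kinetically.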
Pol kappa inh = qHTS for Inhibitors of Polymerase Kappa | Potency, µM (top dose mostly 107 µM), without a hit: top-dose activity, negative = inhibition, most hits filed as inhibitors | DNA polymerase kappa (Homo sapiens), Q9UBT6 | AID 588579, 2011 | purified Pol kappa, fluorescent DNA synthesis assay, 10 min | 400,000 tested, 0.53% active; note: potency is the fitted concentration of half-maximal effect; % is set by controls: 0 for no effect and ±100 for the full control effect
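Enzyme at 10 nM met test compounds for 15 min at room temperature. Substrate addition (50 nM final) began the reaction, which was monitored by fluorescence at 0 and 10 min.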
PI5P4K alpha inh = qHTS for Inhibitors of phosphatidylinositol 5-phosphate 4-kinase (PI5P4K); Phosphatidylinositol 5-phosphate 4-kinase type-2 alpha (Homo sapiens), P48426; PI5P4Kalpha enzyme, ADP-Glo luminescence, 60 min; active compounds read low; max response, %; 330,000 tested, 1.2% active; AID 652105, 2013; active = max response of -50% or lower; inconclusive = between -30% and -50%; inactive = -30% or higher; note: value at the top dose of about 77 µM; % is set by controls: 0 for no effect and ±100 for the full control effect
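Reactions run in 0.038 M HEPES pH 7.4, 0.28 mM EGTA, 0.1% CHAPS and 5% DMSO, with PI5P4Kalpha, substrate, compound and 5 microM ATP final, one hour at room temperature. Readout is ADP-Glo luminescence.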
The depositor's hits bear a star; ? = inconclusive; . = not tested or not shown; ! = not active in a repeat; [ ] = dose if it differs, or a comment. Unless noted, calls come from the whole dose curve; as a rule, active = well fitted curve in the direction sought with a large enough effect; inconclusive = small, poorly fitted or top-dose-only effect, or another doubt; inactive = no such curve, though single readings can be large; an effect the other way counts as inactive or inconclusive.

SMILES	POLI inh	Pol eta inh	POLB inh	WRN helicase inh	Pol kappa inh	PI5P4K alpha inh
c1ccc2cnccc2c1	22.2%	.	.	.	-5.3%	.
Cc1cc(/C=C2/NC(=O)N(Cc3ccccc3F)C2=O)c(C)n1C	13.2%	-16.0%	-4.9%	1.2%	3.5%[60.1 µM]	-18.6
Oc1cc(Br)ccc1C=Nc1ccc(N2CCCCC2)cc1	19.9%	-13.1%	12.5%	-2.4%	-2.7%[60.1 µM]	3.5
O=C(CSc1nc(=O)n2cc(Cl)ccc2n1)NCCc1ccccc1	?	25.1µM*	.	-25.4%	-36.2%	?
CC(C)(C)C(=O)OCOP(=O)(COCCn1cnc2c(N)ncnc21)OCOC(=O)C(C)(C)C	.	.	.	.	-5.7%[60.1 µM]	.
CCN1/C(=C/C=C/c2sc3ccccc3[n+]2CC)Sc2ccccc21	?	39.8µM*	.	39.8µM*	11.2µM*!	-19.5
O=C(CCc1nnc2ccc(NCc3ccco3)nn12)Nc1ccccc1F	?	?	?	-14.6%	-23.0%	?
O=C(O)c1cc2c(o1)CCC/C2=N\O	0.6%[58.9 µM]	-9.9%	89.1µM*	-0.2%	-27.7%	.
O=C(N/N=C/c1ccccc1C(=O)O)c1cc(-c2ccc3c4c(cccc24)CC3)n[nH]1	56.2%	?	56.2µM*	-31.3%	-3.9%	-10.9
COc1cccc(-c2nn(C)c3sc(C(=O)NCc4ccc(C)o4)cc23)c1	13.7%	-11.3%	-18.3%	-17.8%	-0.6%	-11.4
COc1ccc(NC(=O)CN2C(=O)CCn3nc(-c4cccn4C)cc32)cc1	48.8%	-8.6%	-4.2%	.	-8.5%[60.1 µM]	.
COc1cc(Cl)c(C)cc1NC(=O)CCn1c(=O)c2cccn2c2cccnc21	1.8%	79.4µM*	13.2%	.	2.9%	.
c1ccc(-c2nc3nonc3c3nc4ccccc4n23)cc1	22.6%	-2.2%	44.7µM*	-23.0%	-3.1%	.
O=C(CCC1CCCN(C(=O)c2ccc3cc[nH]c3c2)C1)N1CCN(c2ccccn2)CC1 (stereo not given)	-3.5%	-6.1%	39.8µM*	-1.5%	8.0%	-0.5
CCOc1ccc(CCNC(=O)c2cc(Nc3ccc(C)cc3C)nc3ccccc23)cc1OCC	12.2%	-16.3%	15.1%	.	4.0%	.
O=C(O)CCCC(=O)Nc1ccc(Cl)c(Cl)c1	-12.4%	-13.0%	-2.4%	-1.9%	-2.1%	-1.5
CCOc1cc([N+](=O)[O-])cc(/C=C2/NC(=O)N(Cc3ccccc3F)C2=O)c1O	?	50.1µM*	?	-1.2%[11.6 µM]	?	-77.2*
COc1ccc(C(=O)NCCn2cc(SCC(=O)Nc3ccc(C)cc3)c3ccccc32)cc1	-24.0%	-4.9%	-0.5%	.	-11.5%[60.1 µM]	.
Cc1cc(OCC(=O)Nc2ccc(CN3CCOCC3)cc2)c2c(C)cc(=O)oc2c1	50.1µM*	3.9%	23.3%	10.6%	-39.1%	-3.1
Cc1cc(-c2ccccc2)nc2cc(C(=O)NCc3ccco3)nn12	?	44.7µM*	?	-33.3%	?	-27.3
CCSC1=C(C#N)C2(CCCC2)C(C#N)=C(N)N1	-0.9%	-14.9%	16.2%	?	-12.5%	-56.7*
O=C(O)c1ccccc1N/N=C/c1cc(Br)cc(Br)c1O	?	79.4µM*	?	-33.8%	-21.8%	?
O=C(Nc1ccccc1)Nc1ccc(NC(=O)c2ccccc2O)cc1	-26.6%	2.6%	31.6µM*	-1.5%[57.1 µM]	-9.6%	0.3
O=C(Nc1cccc([N+](=O)[O-])c1)c1ccc2ccccc2c1O	2.1%	-3.0%	39.8µM*	4.0%	-11.8%	-0.1
